# D1 antagonist = human D1 dopamine receptor antagonism | HEK293 TREx D1 cells, calcium flux, dopamine EC80; active compounds read low | activity change, negative = inhibition, % at 10 µM | actives 3.2% (n = 360,000) | AID 504652; in the data active means activity change below about -30%; further: on the % scale 0 is the no-effect control and ±100 the full control effect
#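 Antagonism measured as reduced calcium response to an EC80 dopamine addition following 180 s compound pre-read; cells were inducible HEK293 Trex D1 plated overnight at 30 C, read kinetically at 1 cycle/sec.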
# D3 antag = antagonists of human D3 dopamine receptor. P35462. D3R cells, DiscoveRx beta-arrestin luminescence, antagonist mode; active compounds read low. max response, negative = inhibition, %. actives 2.5% (n = 360,000); in the data active means max response below about -50%; inconclusive means no clear call, values can overlap the other calls; further: on the % scale 0 is the no-effect control and ±100 the full control effect
# Target sequence (P35462 whole entry, looked up): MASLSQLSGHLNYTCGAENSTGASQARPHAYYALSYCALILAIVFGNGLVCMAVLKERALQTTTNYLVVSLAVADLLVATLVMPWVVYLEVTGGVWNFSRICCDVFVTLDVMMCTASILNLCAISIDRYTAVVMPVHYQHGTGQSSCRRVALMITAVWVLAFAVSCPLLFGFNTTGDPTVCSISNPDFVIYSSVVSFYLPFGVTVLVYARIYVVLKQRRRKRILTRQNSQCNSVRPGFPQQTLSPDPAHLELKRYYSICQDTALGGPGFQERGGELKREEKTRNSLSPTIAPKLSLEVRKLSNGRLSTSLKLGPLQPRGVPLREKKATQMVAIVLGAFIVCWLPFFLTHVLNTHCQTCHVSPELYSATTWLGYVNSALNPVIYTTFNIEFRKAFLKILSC
#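 Cells expressing the human receptor were seeded at 1500 cells/well, incubated overnight at 37 degrees C in 5% CO2, then exposed to library compounds with dopamine controls for 90 minutes at 37 degrees C before luminescent detection.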
# D3 ag = activates the human D3 dopamine receptor; AID 652048; max activation, %; D3R DiscoveRx beta-arrestin cells, luminescence, 90 min; actives 0.58% (n = 410,000); P35462; in the data active means max activation above about 30%; further: 0% is about no effect
#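 Cells at 1500/well, incubated overnight, then treated with pinned compounds (dopamine as control) for 90 min at 37 degrees C. DiscoveRx reagent added for 30 - 60 minutes at room temperature; luminescence read.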
# D1 agonist = agonists of human D1 dopamine receptor. AID 504660. actives 1% (n = 360,000). P21728. HEK293 T-REx D1 cells, calcium flux, agonist mode. activation, % at 2 µM; in the data active means activation above about 30%; further: 0% is about no effect
#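 Agonism was scored from calcium flux recorded over 180 s (1 read/s) after pintool compound addition, following a 10-cycle baseline. Cells were inducible force-coupled HEK293 TREx D1, plated overnight at 30 C and loaded with no-wash calcium dye.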
# D1 potentiator = enhances dopamine response at the human D1 receptor | HEK293 TREx D1 cells, calcium flux, dopamine EC20 potentiation | potentiation, % at 10 µM | actives 0.036% (n = 360,000) | AID 504651; in the data active means potentiation above about 30%; further: 0% is about no effect
# * marks the source's active call; other numbers are inactive results; ? = inconclusive; nt = not tested or not shown; ! = not confirmed by another sample. This is a sample that favours compounds with a hit; in the whole collection about 6.1% have one here.
SMILES,D1 antagonist,D3 antag,D3 ag,D1 agonist,D1 potentiator
COCCCNC(=S)N1CCCN(c2nc3c(C)c(C)ccc3cc2C#N)CC1,-42*,-9,1,-1,-3
CCOC(=O)C1CCN(C(=O)Cn2c(=O)oc3cc(S(=O)(=O)N4CCC(C)CC4)ccc32)CC1,-39*,nt,-7,12,1
Cc1cccc(NS(=O)(=O)c2ccc(NC(=O)N3CCCC3)cc2)c1,16,nt,-12,2,-1
CC(=O)c1ccc(N2CCN(C(=O)c3ccco3)CC2)c(F)c1,3,0,-1,20,-2
COc1ccc(NC(=O)NC2CCCc3ccccc32)cc1 (stereo not given),-43*,-10,-2,2,-9
O=C(c1ccco1)N1CCN(C(=O)c2cc3sccc3n2Cc2ccccc2)CC1,1,13,2,0,1
CCOc1ccc(-c2nc(SCC(=O)NCCOC)c(-c3ccc(OC)c(OC)c3)[nH]2)cc1,-2,nt,-15,4,-1
COc1ccc(-c2nc(NC(=O)c3cc(C(C)(C)C)nn3C)sc2C)cc1,9,11,40*,3,-3
COc1cc(OC)cc(-n2c(=O)[nH]c3cc(C(=O)NCCc4ccc(C)cc4)ccc3c2=O)c1,5,nt,1,5,2
O=C(NCc1ccco1)c1csc2c1CCCCC2,-33*,11,7,1,0
Cc1ccccc1CCN1CCCC(CN(C)CC(C)(C)C)C1 (stereo not given),-54*,-5,1,-4,-4
COc1cc(Br)c(C[N+]2(CCOCCC3CCC4CC3C4(C)C)CCOCC2)cc1OC (stereo not given),nt,nt,0,nt,nt
CC1(C(=O)Nc2ccccc2)CCN1C(=O)C1(c2ccccc2)CC1 (stereo not given),nt,0,-9,nt,nt
COc1ccc(-n2nc3c(N4CCC(C(=O)NCc5cccc(C)c5)CC4)nnc(C)c3c2C)cc1,43,-59*,5,3,12
N#CCC(=O)Nc1ccc(C(=O)OCC(=O)N=c2sccn2Cc2ccccc2Cl)cc1,-46*,0,5,4,-10
CC1CN(CCCCSc2ccc(Cl)cc2)CC(C)O1 (stereo not given),-1,7,9,5,-3
CCN1CCN(c2cc(C)c3cc(NC(=S)NCCCN4CCc5ccccc5C4)ccc3n2)CC1,4,-87*,-20,1,-1
Cc1n[nH]c(C)c1Sc1ccccc1N=Cc1cc(Cl)cc([N+](=O)[O-])c1O,-12,-131*,-15,7,3
O=C(CSc1nnc(Cn2nnc3ccccc32)o1)N(Cc1ccc(F)cc1)c1ccccc1,-41*,16,5,2,-3
COc1ccccc1/C=C/C=N/n1c(-c2ccc(Cl)cc2)n[nH]c1=S,3,-63*,-18,2,-3
COc1ccc(-c2noc(N3CCC(C(=O)Nc4ccccc4Cl)CC3)n2)cc1,-34*,-26,-8,3,-7
C[C@@H]1C[C@H]2[C@@H]3CCC4=CC(=O)C=C[C@]4(C)[C@@]3(F)[C@@H](O)C[C@]2(C)[C@@]1(O)C(=O)COC(=O)c1cccc(S(=O)(=O)O)c1,nt,nt,6,nt,nt
C=CCn1c(SCC(=O)Nc2ccc(C(=O)O)cc2)nc2sc(C)c(C)c2c1=O,6,-5,9,1,0
Cc1ccc(S(=O)(=O)NNC(=O)c2sccc2-n2cccc2)cc1,-43*,4,6,12,-3
CCCCCCSc1cccc(-c2nc3ccc(Cl)cn3c2NCCCC)c1,nt,53,33*!,nt,nt
SMILES,D1 antagonist,D3 antag,D3 ag,D1 agonist,D1 potentiator
CN1C(=O)c2ccccc2Sc2ccc(NC(=O)NCc3ccc(Cl)cc3)cc21,2,nt,-8,-1,-2
Fc1ccc(CCNC(=S)Nc2ccc(F)c(Cl)c2)cc1,-32*,-22,7,13,-2
CC1CCCN(C(=O)c2cc3ccccc3cc2O)C1 (stereo not given),-15,11,1,2,5
O=C(CSc1ncccn1)n1c2c(c3ccccc31)CCCC2,-43*,-10,-8,6,0
Cc1ccc(C2C=C(c3ccccc3)Nc3nc(NS(=O)(=O)c4ccccc4)nn32)cc1 (stereo not given),10,nt,7,31*,-3
COc1cccc(NC(=O)c2ccc3c(=O)n4nc(Nc5ccccc5OC)sc4nc3c2)c1,-6,nt,-2,3,-2
CCOc1ccc(NC(=O)N2CCN(C(=O)c3nsc4ccccc34)CC2)cc1,7,nt,2,-1,2
NC(N)=NCCC[C@H](NC(=O)CNC(=O)c1ccccc1)C(=O)Nc1cc(C(F)(F)F)ccc1Cl,-13,nt,nt,0,7
CN(C)CCN(C(=O)c1ccc2ccccc2c1)c1nc2ccc(Br)cc2s1,3,-55*,-5,7,-11
Cc1ccc(S(=O)(=O)N(C)c2ccc(OCc3cccc(C)c3)cc2)cc1,12,-11,-13,38*,-1
CN1Cc2c(N3CCOCC3)nc3sc(C(=O)c4ccc(Br)cc4)c(N)c3c2CC1(C)C,-49*,-50*,-22,34*,-12
COc1cccc(C2NC(C)(C(=O)O)C3C(=O)N(C(C)C)C(=O)C23)c1O (stereo not given),-9,-53*,4,4,nt
Cc1ccc(C)c(N2CCN(C(=O)Cn3c(=O)oc4cc(S(=O)(=O)N5CCCC5)ccc43)CC2)c1,2,-1,9,6,-4
COc1ccc(N2CCN(C(=O)NC3CC(=O)N(c4ccc(OC)cc4)C3)CC2)cc1 (stereo not given),-45*,5,2,5,-7
CC1=NOC(=O)/C1=C/c1ccc(-c2ccc(Cl)cc2)o1,-3,nt,nt,0,-4
COC(=O)[C@@]12CCCCN1[C@H](c1ccc(-c3ccc(Cl)c(Cl)c3)c(OC)c1)[C@@H]1C(=O)N(C)C(=O)[C@@H]12,nt,-23,41*,nt,nt
CCn1c(Oc2cccc(Br)c2)nc2c1c(=O)n(C)c(=O)n2C,-7,7,1,2,-5
O=C(Nc1ccccc1)N1CCN(C(=O)c2nsc3ccccc23)CC1,0,nt,-2,2,-2
CCc1cc(=O)[nH]c(SCC(=O)N2CCC(Cc3ccccc3)CC2)n1,9,-59*,-20,2,1
Cc1ccc(/C=C/C(=O)O)cc1S(=O)(=O)NCc1ccco1,3,10,41*,1,-3
CCc1nc2ccc(C(=O)NCc3cccs3)cn2c1N(CC)CCN(C)C,nt,-6,-8,nt,nt
Cc1ccc(C(=O)C2CCN(CC(=O)NCc3ccc(F)cc3)CC2)cc1,1,-93*,-29,3,-9
CC(C)Cn1cc(NC(=O)Nc2cccc(C(F)(F)F)c2)c2ccccc2c1=O,-12,nt,2,16,1

# Screening data as filed in PubChem.
